# Assay results taken from article PMC7862700, “An all-to-all approach to the identification of sequence-specific readers for epigenetic DNA modifications on cytosine”.
# Legend:
# Experiment in all cases: DAPPL (digital affinity profiling via proximity ligation, sequencing); 10 mM Tris-HCl pH 7.5, 50 mM NaCl, 1 mM DTT, 4% glycerol, room temperature, 30 min; GST-TFs on glutathione beads, 16-mer random dsDNA library, 0.1% formaldehyde crosslink after washing; high values mean tight binding
# [1] = target: T1, FLI1 (Homo sapiens, UniProt Q01543 1-452); conditions: protein: recombinant; tags: N-terminal GST; dsDNA, one strand shown
# T1 sequence: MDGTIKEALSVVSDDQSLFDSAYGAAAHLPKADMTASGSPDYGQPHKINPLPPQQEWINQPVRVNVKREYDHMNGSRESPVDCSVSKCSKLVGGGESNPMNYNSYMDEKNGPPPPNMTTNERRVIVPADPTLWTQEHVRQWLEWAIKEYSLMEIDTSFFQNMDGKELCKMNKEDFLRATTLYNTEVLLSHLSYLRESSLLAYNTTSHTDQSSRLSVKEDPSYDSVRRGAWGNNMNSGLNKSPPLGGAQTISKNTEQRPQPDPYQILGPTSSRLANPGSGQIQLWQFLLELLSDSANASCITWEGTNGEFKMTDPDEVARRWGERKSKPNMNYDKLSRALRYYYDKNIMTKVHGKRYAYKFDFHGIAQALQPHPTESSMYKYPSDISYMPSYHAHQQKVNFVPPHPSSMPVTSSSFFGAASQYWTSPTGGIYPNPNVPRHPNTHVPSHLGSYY
# Summary of the method: (§1)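 Human transcription factors carrying a GST fusion were produced in yeast, bound to glutathione beads, tagged with DNA barcodes and pooled together with a tag-only sample. Each pool was held with 200 nmole of a random double-stranded 16-mer DNA library in Tris/NaCl/DTT/glycerol buffer for 30 min at room temperature, then washed, crosslinked in 0.1% formaldehyde, proximity-ligated with BsaI/T4 ligase (1 h, 37 °C), PCR-amplified and sequenced on an Illumina NextSeq500. Binding signal is the read frequency of each hexamer for a given factor divided by its frequency in the tag-only sample.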
# [2] = target: T2, ELK1 (Homo sapiens, UniProt P19419 1-428); conditions: protein: recombinant; tags: N-terminal GST; dsDNA, one strand shown
# T2 sequence: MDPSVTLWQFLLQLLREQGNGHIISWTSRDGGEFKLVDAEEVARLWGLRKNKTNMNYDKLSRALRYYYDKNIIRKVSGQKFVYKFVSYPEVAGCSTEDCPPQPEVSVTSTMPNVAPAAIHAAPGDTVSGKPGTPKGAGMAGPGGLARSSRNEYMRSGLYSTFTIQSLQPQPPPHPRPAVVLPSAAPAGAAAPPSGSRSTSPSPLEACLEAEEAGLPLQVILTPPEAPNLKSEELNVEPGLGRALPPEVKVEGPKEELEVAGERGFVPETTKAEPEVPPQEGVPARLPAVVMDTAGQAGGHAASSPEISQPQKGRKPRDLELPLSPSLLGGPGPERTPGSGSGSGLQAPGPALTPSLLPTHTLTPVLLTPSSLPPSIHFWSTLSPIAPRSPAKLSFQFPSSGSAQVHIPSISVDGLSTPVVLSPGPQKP
# Summary of the method: as §1
# [3] = target: T3, GABPA (Homo sapiens, UniProt Q06546 1-454); conditions: protein: recombinant; tags: N-terminal GST; dsDNA, one strand shown
# T3 sequence: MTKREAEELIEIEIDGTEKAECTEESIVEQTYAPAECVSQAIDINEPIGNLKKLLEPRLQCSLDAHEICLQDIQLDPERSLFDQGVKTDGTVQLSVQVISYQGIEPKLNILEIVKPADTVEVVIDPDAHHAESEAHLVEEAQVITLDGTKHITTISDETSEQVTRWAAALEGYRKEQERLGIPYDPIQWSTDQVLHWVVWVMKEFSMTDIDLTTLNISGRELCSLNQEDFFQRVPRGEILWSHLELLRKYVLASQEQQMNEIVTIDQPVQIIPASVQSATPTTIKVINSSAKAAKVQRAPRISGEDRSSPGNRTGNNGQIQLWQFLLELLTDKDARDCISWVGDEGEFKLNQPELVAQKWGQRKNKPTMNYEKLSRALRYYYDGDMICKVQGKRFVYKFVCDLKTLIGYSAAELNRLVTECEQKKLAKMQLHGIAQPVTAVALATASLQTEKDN
# Summary of the method: as §1
# [4] = target: T4, ERG (Homo sapiens, UniProt P11308 1-479); conditions: protein: recombinant; tags: N-terminal GST; dsDNA, one strand shown
# T4 sequence: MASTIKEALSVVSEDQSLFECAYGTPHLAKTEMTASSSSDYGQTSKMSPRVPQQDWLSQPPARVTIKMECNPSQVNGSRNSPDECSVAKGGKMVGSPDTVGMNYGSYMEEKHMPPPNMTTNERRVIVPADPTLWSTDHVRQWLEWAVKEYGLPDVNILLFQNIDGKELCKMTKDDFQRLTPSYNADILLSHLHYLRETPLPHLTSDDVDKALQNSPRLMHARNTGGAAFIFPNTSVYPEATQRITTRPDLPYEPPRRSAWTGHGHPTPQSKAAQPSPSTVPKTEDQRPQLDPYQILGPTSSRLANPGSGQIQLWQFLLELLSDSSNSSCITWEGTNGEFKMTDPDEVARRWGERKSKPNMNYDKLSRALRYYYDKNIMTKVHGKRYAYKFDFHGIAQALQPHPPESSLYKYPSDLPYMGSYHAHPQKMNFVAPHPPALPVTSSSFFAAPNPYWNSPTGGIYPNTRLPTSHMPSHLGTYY
# Summary of the method: as §1
# [5] = target: ELF1 (Homo sapiens, UniProt P32519 1-619); conditions: protein: recombinant; tags: N-terminal GST; dsDNA, one strand shown
# Summary of the method: as §1
# [6] = target: T5, EHF (Homo sapiens, UniProt Q9NZC4 1-300); conditions: protein: recombinant; tags: N-terminal GST; dsDNA, one strand shown
# T5 sequence: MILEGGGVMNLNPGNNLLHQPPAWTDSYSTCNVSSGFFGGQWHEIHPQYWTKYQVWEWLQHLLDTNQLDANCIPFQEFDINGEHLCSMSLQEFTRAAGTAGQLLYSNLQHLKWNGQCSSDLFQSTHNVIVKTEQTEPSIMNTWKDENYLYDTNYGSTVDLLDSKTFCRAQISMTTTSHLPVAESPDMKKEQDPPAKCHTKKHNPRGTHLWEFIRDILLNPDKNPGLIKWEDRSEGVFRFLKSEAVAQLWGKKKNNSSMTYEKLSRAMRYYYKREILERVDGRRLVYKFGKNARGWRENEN
# Summary of the method: as §1
# [7] = target: SPI1 (Homo sapiens, UniProt P17947 1-270); conditions: protein: recombinant; tags: N-terminal GST; dsDNA, one strand shown
# Summary of the method: as §1
# [8] = target: SPIB (Homo sapiens, UniProt Q01892 1-262); conditions: protein: recombinant; tags: N-terminal GST; dsDNA, one strand shown
# Summary of the method: as §1
# [9] = target: T6, ELK3 (Homo sapiens, UniProt P41970 1-407); conditions: protein: recombinant; tags: N-terminal GST; dsDNA, one strand shown
# T6 sequence: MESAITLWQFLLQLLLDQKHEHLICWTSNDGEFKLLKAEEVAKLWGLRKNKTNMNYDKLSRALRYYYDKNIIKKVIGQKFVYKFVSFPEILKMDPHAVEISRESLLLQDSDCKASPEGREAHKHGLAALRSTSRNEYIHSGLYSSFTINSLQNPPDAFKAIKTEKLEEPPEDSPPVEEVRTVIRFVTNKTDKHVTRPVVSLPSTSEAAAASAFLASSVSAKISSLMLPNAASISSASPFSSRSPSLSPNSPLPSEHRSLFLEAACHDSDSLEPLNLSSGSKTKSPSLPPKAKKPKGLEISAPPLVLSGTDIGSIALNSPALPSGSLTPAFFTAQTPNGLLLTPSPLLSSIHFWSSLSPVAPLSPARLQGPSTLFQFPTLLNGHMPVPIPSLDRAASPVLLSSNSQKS
# Summary of the method: as §1
# [10] = target: T7, FEV (Homo sapiens, UniProt Q99581 1-238); conditions: protein: recombinant; tags: N-terminal GST; dsDNA, one strand shown
# T7 sequence: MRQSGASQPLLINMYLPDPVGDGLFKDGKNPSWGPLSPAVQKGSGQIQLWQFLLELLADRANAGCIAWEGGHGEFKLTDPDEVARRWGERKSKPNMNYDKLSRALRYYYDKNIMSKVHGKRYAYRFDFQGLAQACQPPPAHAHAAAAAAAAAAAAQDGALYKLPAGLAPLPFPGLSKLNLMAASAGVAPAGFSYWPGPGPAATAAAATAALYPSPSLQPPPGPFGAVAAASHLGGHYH
# Summary of the method: as §1
# [11] = target: ETV5 (Homo sapiens, UniProt P41161 1-510); conditions: protein: recombinant; tags: N-terminal GST; dsDNA, one strand shown
# Summary of the method: as §1
# [12] = target: HSF1 (Homo sapiens, UniProt Q00613 1-529); conditions: protein: recombinant; tags: N-terminal GST; chain copies: 3; dsDNA, one strand shown
# Summary of the method: as §1
# [13] = target: T8, SPIC (Homo sapiens, UniProt Q8N5J4 1-248); conditions: protein: recombinant; tags: N-terminal GST; dsDNA, one strand shown
# T8 sequence: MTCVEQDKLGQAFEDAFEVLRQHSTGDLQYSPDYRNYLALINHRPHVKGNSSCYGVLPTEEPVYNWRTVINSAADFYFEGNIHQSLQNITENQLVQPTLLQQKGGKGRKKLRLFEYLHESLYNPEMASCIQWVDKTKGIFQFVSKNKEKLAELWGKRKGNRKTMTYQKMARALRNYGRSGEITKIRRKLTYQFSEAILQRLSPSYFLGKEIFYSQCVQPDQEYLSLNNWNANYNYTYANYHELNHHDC
# Summary of the method: as §1
# [14] = target: ELF4 (Homo sapiens, UniProt Q99607 1-663); conditions: protein: recombinant; tags: N-terminal GST; dsDNA, one strand shown
# Summary of the method: as §1
# [15] = target: T9, ELK4 (Homo sapiens, UniProt P28324-2 1-405); conditions: protein: recombinant; tags: N-terminal GST; dsDNA, one strand shown
# T9 sequence: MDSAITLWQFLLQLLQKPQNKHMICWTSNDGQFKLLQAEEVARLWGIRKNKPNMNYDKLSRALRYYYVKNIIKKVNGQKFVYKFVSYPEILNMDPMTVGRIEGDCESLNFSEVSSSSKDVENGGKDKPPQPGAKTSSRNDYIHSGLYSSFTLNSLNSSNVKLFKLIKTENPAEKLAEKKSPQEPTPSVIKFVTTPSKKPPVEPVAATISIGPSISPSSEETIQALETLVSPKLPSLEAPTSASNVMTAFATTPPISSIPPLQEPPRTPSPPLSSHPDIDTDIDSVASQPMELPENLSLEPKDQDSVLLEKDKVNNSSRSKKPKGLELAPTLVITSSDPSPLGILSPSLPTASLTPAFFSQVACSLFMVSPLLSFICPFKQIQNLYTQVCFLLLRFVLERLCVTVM
# Summary of the method: as §1
# [16] = target: T10, ETV2 (Homo sapiens, UniProt O00321 1-342); conditions: protein: recombinant; tags: N-terminal GST; dsDNA, one strand shown
# T10 sequence: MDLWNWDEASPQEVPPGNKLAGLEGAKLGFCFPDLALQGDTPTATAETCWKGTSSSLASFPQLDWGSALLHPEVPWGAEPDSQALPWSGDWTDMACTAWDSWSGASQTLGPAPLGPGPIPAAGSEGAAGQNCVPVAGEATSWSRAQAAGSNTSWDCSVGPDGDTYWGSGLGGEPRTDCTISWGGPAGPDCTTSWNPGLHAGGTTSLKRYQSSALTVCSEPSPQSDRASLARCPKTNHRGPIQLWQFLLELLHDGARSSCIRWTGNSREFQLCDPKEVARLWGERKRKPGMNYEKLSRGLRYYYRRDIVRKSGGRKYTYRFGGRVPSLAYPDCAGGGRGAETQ
# Summary of the method: as §1
# [17] = target: T11, ELF3 (Homo sapiens, UniProt P78545 1-371); conditions: protein: recombinant; tags: N-terminal GST; dsDNA, one strand shown
# T11 sequence: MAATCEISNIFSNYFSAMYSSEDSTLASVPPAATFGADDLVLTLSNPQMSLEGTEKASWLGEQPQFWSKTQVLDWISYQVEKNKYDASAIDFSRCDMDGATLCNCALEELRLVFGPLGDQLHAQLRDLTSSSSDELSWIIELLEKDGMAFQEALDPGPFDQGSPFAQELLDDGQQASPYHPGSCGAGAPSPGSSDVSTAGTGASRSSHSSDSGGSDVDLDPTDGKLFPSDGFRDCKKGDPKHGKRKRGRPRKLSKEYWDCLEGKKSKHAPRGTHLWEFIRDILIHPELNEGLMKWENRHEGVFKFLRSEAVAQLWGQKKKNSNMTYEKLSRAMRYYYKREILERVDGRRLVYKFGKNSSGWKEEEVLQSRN
# Summary of the method: as §1
# [18] = target: ETV1 (Homo sapiens, UniProt P50549 1-477); conditions: protein: recombinant; tags: N-terminal GST; dsDNA, one strand shown
# Summary of the method: as §1
# Chain of ETV5 (P41161 whole entry): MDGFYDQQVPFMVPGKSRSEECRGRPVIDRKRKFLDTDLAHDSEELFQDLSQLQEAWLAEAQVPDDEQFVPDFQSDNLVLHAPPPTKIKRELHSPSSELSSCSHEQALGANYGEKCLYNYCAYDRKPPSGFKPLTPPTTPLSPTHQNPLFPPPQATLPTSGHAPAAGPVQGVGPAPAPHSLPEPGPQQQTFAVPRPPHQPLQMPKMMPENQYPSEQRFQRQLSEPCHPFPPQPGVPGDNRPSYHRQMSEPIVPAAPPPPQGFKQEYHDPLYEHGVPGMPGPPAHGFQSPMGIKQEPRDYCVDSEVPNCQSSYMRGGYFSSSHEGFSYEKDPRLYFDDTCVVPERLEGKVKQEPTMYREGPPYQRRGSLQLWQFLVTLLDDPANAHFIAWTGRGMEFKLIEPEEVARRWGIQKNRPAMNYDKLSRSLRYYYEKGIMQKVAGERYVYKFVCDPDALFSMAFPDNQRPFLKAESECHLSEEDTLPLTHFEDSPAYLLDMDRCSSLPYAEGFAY
# Chain of ELF4 (Q99607 whole entry): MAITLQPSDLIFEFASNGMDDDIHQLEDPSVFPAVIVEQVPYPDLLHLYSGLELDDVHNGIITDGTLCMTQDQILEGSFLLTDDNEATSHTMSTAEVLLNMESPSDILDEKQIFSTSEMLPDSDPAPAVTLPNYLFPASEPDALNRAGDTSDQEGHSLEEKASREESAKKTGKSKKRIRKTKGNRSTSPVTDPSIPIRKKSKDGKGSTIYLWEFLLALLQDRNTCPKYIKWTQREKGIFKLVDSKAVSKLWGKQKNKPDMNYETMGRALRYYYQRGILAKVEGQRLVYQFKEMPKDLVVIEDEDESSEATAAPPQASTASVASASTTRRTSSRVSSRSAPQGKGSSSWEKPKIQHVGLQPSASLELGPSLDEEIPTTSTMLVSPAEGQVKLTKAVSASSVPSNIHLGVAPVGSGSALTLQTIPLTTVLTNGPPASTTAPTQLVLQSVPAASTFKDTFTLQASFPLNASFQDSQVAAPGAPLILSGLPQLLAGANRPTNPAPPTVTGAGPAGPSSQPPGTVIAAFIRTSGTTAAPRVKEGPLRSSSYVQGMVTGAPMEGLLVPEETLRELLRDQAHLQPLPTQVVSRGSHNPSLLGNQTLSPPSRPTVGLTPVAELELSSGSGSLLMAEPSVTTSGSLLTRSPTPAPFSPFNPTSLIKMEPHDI
# Chain of ELF1 (P32519 whole entry): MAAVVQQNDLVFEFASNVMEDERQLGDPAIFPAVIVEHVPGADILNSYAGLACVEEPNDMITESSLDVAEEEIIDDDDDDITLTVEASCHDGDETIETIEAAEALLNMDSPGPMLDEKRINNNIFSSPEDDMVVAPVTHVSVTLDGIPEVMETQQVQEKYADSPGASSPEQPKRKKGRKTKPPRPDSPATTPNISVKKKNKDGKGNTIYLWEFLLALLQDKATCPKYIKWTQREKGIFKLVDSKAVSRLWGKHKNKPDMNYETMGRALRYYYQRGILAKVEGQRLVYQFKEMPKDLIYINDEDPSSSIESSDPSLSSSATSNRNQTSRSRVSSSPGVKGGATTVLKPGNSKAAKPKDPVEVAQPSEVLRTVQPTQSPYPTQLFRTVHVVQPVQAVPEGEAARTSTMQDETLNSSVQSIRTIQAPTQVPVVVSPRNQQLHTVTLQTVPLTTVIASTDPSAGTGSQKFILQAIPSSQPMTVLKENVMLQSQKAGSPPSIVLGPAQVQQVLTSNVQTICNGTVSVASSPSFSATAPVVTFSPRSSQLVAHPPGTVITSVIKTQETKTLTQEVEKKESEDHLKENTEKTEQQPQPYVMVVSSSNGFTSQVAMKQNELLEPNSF
# Chain of HSF1 (Q00613 whole entry): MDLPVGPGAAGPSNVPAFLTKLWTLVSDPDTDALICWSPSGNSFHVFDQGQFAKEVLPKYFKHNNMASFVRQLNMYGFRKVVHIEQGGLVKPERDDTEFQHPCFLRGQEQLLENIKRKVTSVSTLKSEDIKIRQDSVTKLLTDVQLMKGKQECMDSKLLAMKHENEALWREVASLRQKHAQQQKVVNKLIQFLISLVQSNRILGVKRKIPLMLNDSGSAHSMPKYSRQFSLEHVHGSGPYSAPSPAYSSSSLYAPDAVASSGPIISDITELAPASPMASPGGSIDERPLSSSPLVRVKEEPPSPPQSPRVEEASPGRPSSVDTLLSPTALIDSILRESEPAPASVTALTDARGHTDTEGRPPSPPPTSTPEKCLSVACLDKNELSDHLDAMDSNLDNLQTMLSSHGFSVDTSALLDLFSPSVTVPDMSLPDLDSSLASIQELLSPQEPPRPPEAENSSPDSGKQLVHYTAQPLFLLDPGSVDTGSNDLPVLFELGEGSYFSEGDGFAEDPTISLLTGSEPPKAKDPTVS
# Chain of ETV1 (P50549 whole entry): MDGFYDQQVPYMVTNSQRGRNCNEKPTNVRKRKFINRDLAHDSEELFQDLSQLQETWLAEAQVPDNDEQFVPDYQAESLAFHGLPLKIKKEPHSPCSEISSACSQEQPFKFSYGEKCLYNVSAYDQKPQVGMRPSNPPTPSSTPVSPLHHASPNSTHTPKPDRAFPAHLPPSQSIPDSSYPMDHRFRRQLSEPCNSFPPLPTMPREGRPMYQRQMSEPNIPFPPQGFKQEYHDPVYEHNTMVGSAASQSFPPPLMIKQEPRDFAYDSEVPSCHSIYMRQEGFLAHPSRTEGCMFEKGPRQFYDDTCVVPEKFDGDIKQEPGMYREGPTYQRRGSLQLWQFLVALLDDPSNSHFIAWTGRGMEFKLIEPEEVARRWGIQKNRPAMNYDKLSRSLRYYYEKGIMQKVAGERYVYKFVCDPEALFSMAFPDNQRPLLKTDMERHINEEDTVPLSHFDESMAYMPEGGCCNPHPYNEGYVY
# Chain of SPIB (Q01892 whole entry): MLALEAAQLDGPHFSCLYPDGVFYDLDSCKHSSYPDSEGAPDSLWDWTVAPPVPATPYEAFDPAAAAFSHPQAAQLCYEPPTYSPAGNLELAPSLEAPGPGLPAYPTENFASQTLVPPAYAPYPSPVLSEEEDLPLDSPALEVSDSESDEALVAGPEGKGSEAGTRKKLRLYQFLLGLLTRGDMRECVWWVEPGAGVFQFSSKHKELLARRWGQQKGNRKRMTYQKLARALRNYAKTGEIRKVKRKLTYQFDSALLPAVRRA
sequence,measurement,setting,value
AAGGAA,binding signal,[1],"1.19 fold enrichment (6-mer frequency, TF over GST control)"
same,binding signal,[2],"1.27 fold enrichment (6-mer frequency, TF over GST control)"
same,binding signal,[3],"1.2 fold enrichment (6-mer frequency, TF over GST control)"
same,binding signal,[4],"1.44 fold enrichment (6-mer frequency, TF over GST control)"
same,binding signal,[5],"1.25 fold enrichment (6-mer frequency, TF over GST control)"
same,binding signal,[6],"1.48 fold enrichment (6-mer frequency, TF over GST control)"
same,binding signal,[7],"1.48 fold enrichment (6-mer frequency, TF over GST control)"
same,binding signal,[8],"1.29 fold enrichment (6-mer frequency, TF over GST control)"
same,binding signal,[9],"1.21 fold enrichment (6-mer frequency, TF over GST control)"
same,binding signal,[10],"1.19 fold enrichment (6-mer frequency, TF over GST control)"
same,binding signal,[11],"1.35 fold enrichment (6-mer frequency, TF over GST control)"
same,binding signal,[12],"1.17 fold enrichment (6-mer frequency, TF over GST control)"
same,binding signal,[13],"1.36 fold enrichment (6-mer frequency, TF over GST control)"
same,binding signal,[14],"1.25 fold enrichment (6-mer frequency, TF over GST control)"
same,binding signal,[15],"1.12 fold enrichment (6-mer frequency, TF over GST control)"
same,binding signal,[16],"1.31 fold enrichment (6-mer frequency, TF over GST control)"
same,binding signal,[17],"1.66 fold enrichment (6-mer frequency, TF over GST control)"
same,binding signal,[18],"1.24 fold enrichment (6-mer frequency, TF over GST control)"
